Source: PubChem BioAssay (NCATS)
Results filed as inconclusive are left out. Calls of active or inactive are those of the source. Unless noted, calls come from the whole dose curve; as a rule, active = well fitted curve in the direction sought with a large enough effect; inconclusive = small, poorly fitted or top-dose-only effect, or another doubt; inactive = no such curve, though single readings can be large; an effect the other way counts as inactive or inconclusive.

How the values were obtained:
[1] = target: Lysosomal acid glucosylceramidase (Homo sapiens) (UniProt P04062); test: Glucocerebrosidase-p2 (AID 348; in the data active = potency below about 10 µM; note: potency is the fitted concentration of half-maximal effect); details: purified GBA, blue fluorogenic substrate, 40 min
Sequence of Lysosomal acid glucosylceramidase (Homo sapiens) (P04062 whole entry, looked up): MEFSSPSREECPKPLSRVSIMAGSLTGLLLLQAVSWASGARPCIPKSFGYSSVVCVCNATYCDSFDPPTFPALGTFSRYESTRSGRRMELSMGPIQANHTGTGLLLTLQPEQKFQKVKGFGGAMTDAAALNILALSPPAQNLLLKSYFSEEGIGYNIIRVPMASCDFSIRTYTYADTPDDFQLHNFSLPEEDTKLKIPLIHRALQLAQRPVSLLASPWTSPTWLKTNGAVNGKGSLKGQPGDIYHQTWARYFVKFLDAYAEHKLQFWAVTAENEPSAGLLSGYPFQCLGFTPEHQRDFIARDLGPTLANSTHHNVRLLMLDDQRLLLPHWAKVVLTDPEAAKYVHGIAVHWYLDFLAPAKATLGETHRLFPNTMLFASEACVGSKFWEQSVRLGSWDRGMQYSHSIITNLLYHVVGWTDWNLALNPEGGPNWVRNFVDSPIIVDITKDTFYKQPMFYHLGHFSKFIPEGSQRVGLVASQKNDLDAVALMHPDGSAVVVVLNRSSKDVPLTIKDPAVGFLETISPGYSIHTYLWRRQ
How it was run: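 Compounds titrated from 0.6 nM upwards against 0.2 nM enzyme in pH 5.9 citric acid/KH2PO4, taurocholate, tween-20; blue fluorogenic substrate 80 uM, 40 min room temperature, stopped and read Ex 365/Em 440 for AC50.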

[2] = AP1 Signaling Pathway (AID 357; active = well fitted curve in either direction with a large enough effect, not every such curve was filed as active;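 note: ME-180 reporter cells stimulated with EGF at its EC50 level; % is set by controls: 0 for no effect and ±100 for the full control effect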); details: ME-180 AP-1-bla reporter, EGF-induced, beta-lactamase ratio, 5 h; at 7.69 µM (top of the series) unless noted
How it was run: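 Cells are seeded overnight, exposed to compound titrations and an EC50 level of EGF for 5 hours at 37 °C, then loaded with CCF4 dye for 2.5 hours. Beta-lactamase activity under the AP-1 element is read as a blue/green ratio.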

[3] = target: Cytochrome P450 1A2 (Homo sapiens) (UniProt P05177); test: p450-cyp1a2 (AID 410; calls by dose curve;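 note: -100% = full effect of reference inhibitor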); details: recombinant CYP1A2, luciferin-ME demethylation, luminescence; series mostly up to 11.4 µM
Sequence of Cytochrome P450 1A2 (Homo sapiens) (P05177 whole entry, looked up): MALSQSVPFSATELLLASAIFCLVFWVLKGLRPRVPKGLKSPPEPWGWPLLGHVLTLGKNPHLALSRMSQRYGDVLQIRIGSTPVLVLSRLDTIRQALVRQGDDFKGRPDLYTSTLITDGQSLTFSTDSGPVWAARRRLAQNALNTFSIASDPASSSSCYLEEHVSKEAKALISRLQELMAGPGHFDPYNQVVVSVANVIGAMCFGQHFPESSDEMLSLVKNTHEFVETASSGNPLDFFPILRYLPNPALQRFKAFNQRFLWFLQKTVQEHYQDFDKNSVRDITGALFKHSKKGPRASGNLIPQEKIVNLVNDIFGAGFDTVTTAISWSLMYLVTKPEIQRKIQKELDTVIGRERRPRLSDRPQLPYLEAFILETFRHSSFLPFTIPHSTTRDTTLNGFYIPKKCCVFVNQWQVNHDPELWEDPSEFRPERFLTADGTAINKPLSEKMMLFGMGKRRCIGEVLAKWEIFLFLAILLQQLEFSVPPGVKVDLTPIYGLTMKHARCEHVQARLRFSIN
How it was run: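 Human CYP1A2 (20nM) demethylated Luciferin-ME at its Km (100uM) in 100mM KPO4. After 10 min compound preincubation, NADPH regeneration ran the reaction 60 min at room temperature. Luciferin was read by luminescence, normalized to 57 uM furafylline.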

[4] = NFAT Signaling Pathway (AID 444; active = well fitted curve in either direction with a large enough effect, not every such curve was filed as active;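 note: carbachol stimulus at about its EC50 of 1 µM final; % is set by controls: 0 for no effect and ±100 for the full control effect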); details: Jurkat NFAT-bla M1, carbachol, beta-lactamase ratio, 5 h; at 7.69 µM (top of the series) unless noted
How it was run: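 Jurkat cells carrying an NFAT-driven β-lactamase reporter and co-transfected muscarinic M1 receptor were treated with compound plus carbachol (1 uM final, an EC50 level) for 5 h at 37 °C. CCF4 loading followed for 1 h at RT; 460/530 nm ratio gave %activity.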

[5] = Stat Signaling Pathway (AID 446; active = well fitted curve in either direction with a large enough effect, not every such curve was filed as active;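 note: ME-180 cervical cancer cells given 40 pM IL-6 alongside compound; SIE-controlled beta-lactamase reporter measured as 460/530 nm FRET emission ratio; % is set by controls: 0 for no effect and ±100 for the full control effect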); details: ME-180 SIE beta-lactamase reporter, IL-6 stimulated, 5 h; at 7.69 µM (top of the series) unless noted
How it was run: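 ME-180 SIE-bla cells; overnight plating; cpd + IL-6 40 pM, 5 h, 37 C; LiveBLAzer 2.5 h RT; 460/530 nm emission ratio. Normalized to 300 pM IL-6 and 125 nM JAK inhibitor controls.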

[6] = target: Glucocorticoid receptor (Homo sapiens) (UniProt P04150); test: GR-GFP Redistribution (AID 450;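 active = compounds whose dose series gives a full or clear partial fitted curve of increased nuclear translocation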; note: potency is the fitted concentration of half-maximal effect); details: U2OS GR-GFP nuclear translocation, laser cytometry, 2 h
Sequence of Glucocorticoid receptor (Homo sapiens) (P04150 whole entry, looked up, the tested form may be a part): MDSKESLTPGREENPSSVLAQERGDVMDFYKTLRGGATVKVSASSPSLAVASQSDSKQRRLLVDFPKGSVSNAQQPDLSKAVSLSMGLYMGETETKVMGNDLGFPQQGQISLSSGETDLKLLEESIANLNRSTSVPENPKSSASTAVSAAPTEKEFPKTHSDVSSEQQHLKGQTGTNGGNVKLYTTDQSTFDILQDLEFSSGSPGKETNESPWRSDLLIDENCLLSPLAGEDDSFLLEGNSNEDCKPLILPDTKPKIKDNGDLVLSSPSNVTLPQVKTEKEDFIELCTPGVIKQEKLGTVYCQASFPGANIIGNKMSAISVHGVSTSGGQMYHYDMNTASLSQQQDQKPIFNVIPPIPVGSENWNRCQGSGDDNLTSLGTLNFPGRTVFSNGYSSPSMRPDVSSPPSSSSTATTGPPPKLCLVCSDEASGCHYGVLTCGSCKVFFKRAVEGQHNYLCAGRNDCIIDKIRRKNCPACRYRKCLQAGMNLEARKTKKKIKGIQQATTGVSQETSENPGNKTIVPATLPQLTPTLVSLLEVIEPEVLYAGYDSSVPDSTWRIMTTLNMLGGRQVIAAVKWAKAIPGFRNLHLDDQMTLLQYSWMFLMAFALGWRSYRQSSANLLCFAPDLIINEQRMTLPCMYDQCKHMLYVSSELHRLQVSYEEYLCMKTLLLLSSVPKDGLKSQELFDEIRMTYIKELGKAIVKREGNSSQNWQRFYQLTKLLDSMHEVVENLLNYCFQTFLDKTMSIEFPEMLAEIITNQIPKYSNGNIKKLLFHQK

[7] = target: Glucocorticoid receptor (Homo sapiens) (UniProt P04150); test: GR-EFC Redistribution (AID 451; calls by dose curve; note: potency is the fitted concentration of half-maximal effect); details: CHO-K1 GR-EFC translocation, beta-gal luminescence, 2 h
How it was run: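 CHO-K1 cells stably expressing nuclear-localized β-gal enzyme acceptor and GR fused C-terminally to the enzyme donor fragment; ligand-driven nuclear translocation restores β-gal by complementation. Compounds titrated up to 46 uM final, 2 h at 37 °C; luminescence read.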

[8] = target: Mitogen-activated protein kinase 10 (Mus musculus) (UniProt Q61831); test: JNK3 AlphaScreen Assay (AID 530; active = well fitted curve in either direction with a large enough effect, not every such curve was filed as active;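 note: kinase came from lysate of stimulated human HepG2 cells; signal reports phosphorylation of biotinylated GST-cJun 1-79 at Ser73 with 10 µM ATP; % is set by controls: 0 for no effect and ±100 for the full control effect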); details: JNK3 lysate, c-Jun phosphorylation; series mostly up to 57.1 µM
How it was run: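 JNK3 came from HepG2 lysates pre-activated with IL-1beta and TNF-alpha and phosphorylated biotinylated GST-cJun (1-79) at 10 uM ATP, pH 7.6, room temperature. Compounds were titrated. AlphaScreen signal used anti-phospho-cJun (Ser73) antibody.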

[9] = target: Cytochrome P450 2C19 (Homo sapiens) (UniProt P33261); test: qHTS Assay for Inhibitors and Substrates of Cytochrome P450 2C19 (AID 899); details: recombinant CYP2C19, luciferin-H EGE luminescence; series mostly up to 11.4 µM; note: % is set by controls: 0 for no effect and ±100 for the full control effect; nearly all actives have a fitted effect of over 60% in size
Sequence of Cytochrome P450 2C19 (Homo sapiens) (P33261 whole entry, looked up): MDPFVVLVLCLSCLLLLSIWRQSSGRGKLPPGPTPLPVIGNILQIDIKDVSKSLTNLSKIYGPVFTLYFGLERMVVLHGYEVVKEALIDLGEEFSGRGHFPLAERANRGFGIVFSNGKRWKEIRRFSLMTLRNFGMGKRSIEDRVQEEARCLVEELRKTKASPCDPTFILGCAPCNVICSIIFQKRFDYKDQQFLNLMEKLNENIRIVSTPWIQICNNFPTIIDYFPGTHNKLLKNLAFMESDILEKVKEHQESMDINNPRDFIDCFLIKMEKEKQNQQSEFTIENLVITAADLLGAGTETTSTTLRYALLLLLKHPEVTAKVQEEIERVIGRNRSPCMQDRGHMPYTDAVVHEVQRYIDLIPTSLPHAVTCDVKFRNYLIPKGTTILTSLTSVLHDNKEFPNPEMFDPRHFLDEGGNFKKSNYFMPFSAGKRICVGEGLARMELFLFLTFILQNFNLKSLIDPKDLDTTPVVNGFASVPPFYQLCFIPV
How it was run: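 Human CYP2C19 (5nM) with Luciferin-H EGE at 10uM (its KM) in 50mM KPO4 was preincubated with compound for 10 min at 37C. NADPH regeneration started a 60 min 37C reaction. Luciferin was read by luminescence, normalized to 57uM ketoconazole.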

[10] = target: ATP-dependent 6-phosphofructokinase (Trypanosoma brucei brucei) (UniProt O15648); test: qHTS Assay to Find Inhibitors of T. brucei phosphofructokinase: hit validation (AID 492961); details: T. brucei PFK, ADP-Glo luminescence; series mostly up to 51.4 µM
Sequence of ATP-dependent 6-phosphofructokinase (Trypanosoma brucei brucei) (O15648 whole entry, looked up): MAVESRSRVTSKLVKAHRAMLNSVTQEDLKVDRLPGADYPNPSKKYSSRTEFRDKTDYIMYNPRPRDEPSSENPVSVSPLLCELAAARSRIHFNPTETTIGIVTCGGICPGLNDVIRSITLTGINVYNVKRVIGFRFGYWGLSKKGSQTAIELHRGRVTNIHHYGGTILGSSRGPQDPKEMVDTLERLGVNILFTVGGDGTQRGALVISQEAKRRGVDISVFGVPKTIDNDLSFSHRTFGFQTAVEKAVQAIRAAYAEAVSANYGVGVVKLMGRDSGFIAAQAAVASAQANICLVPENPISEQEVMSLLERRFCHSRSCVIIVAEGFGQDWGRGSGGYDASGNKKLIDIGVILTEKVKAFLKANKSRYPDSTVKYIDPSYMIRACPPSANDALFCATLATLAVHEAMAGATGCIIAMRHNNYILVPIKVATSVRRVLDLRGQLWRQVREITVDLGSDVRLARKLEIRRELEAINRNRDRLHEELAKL
How it was run: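 PFK 1.25 nM, F6P 0.5 mM, ATP 0.1 mM, MgCl2 5 mM, 0.1 M TEA pH 8.0, Tween20 0.01%, BSA 0.1%; 45 min RT. ADP-Glo two-step detection, luminescence. qHTS titration; curve fitting with curve-class categorization.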

[11] = target: Ubiquitin carboxyl-terminal hydrolase 1 (Homo sapiens) (UniProt O94782); test: Inhibitors of USP1/UAF1: Pilot qHTS (AID 504865); details: purified USP1/UAF1, Ub-rhodamine cleavage fluorescence; series mostly up to 114 µM;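 note: rhodamine fluorescence freed from ubiquitin-rhodamine substrate followed over time; top concentration of the series differs between compounds; % is set by controls: 0 for no effect and ±100 for the full control effect; nearly all actives have a fitted effect of over 35% in size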
Sequence of Ubiquitin carboxyl-terminal hydrolase 1 (Homo sapiens) (O94782 whole entry, looked up): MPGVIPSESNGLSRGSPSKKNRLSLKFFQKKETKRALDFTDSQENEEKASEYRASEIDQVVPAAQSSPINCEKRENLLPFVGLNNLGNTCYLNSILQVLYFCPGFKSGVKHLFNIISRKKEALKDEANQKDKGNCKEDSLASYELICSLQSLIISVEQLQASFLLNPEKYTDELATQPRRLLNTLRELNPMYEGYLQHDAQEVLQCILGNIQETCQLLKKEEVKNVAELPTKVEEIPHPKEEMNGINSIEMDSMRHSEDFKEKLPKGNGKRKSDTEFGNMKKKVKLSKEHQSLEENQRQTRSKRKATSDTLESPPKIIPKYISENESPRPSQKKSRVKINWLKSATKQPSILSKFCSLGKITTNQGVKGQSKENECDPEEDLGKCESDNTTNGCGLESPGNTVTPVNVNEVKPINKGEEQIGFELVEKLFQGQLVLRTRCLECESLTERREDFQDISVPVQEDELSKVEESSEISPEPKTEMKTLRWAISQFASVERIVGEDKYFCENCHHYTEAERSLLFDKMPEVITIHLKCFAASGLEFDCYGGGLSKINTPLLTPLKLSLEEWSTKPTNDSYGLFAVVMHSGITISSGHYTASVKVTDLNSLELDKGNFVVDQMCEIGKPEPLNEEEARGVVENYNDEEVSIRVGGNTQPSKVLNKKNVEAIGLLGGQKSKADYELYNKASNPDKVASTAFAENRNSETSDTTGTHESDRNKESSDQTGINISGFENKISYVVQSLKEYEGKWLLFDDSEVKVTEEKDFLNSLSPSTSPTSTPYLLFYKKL
How it was run: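 Kinetic fluorescence assay: 1nM USP1/UAF1, 15 min compound preincubation, then 150nM Ub-Rho; 480/540 nm.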

[12] = target: Luciferin 4-monooxygenase (Photinus pyralis) (UniProt P08659); test: Biochemical firefly luciferase enzyme assay for NPC (AID 624030);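 note: purified P. pyralis luciferase at 10 nM with luciferin and ATP substrate; 0% = DMSO and -100% = full luciferase inhibition by PTC124 control; nearly all actives have a fitted effect of over 70% in size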; details: purified P. pyralis luciferase, luminescence, 5 min; series mostly up to 58.6 µM
Sequence of Luciferin 4-monooxygenase (Photinus pyralis) (P08659 whole entry, looked up): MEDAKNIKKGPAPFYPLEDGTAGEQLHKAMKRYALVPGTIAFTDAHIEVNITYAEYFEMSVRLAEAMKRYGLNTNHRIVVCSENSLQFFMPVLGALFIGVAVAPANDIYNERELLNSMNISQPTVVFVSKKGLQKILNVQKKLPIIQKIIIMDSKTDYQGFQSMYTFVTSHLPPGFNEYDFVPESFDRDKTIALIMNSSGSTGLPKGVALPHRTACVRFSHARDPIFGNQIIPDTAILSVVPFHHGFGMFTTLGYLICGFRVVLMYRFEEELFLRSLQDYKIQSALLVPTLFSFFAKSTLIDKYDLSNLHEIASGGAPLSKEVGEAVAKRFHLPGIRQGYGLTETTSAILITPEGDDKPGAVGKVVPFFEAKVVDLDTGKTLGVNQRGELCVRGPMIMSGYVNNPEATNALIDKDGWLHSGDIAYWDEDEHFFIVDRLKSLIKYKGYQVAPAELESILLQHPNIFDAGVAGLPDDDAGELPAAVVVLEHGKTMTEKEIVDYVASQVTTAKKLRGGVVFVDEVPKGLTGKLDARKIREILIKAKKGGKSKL
How it was run: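 Counter-screen for direct inhibition of the luciferase enzyme by approved-drug library compounds, run at 10 nM enzyme in 50 mM Tris acetate (final). Luminescence was read within 5 min of enzyme-buffer addition and normalized to PTC124 versus DMSO (0%).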

[13] = S16 Schwann cell viability assay (CellTiter-Glo assay) (AID 624031); details: S16 rat Schwann cells viability, 24 h; series mostly up to 57.5 µM;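 note: cellular ATP luminescence as a viability measure; plate controls were DMSO-treated cells for no effect and cell-free wells for full effect; nearly all actives have a fitted effect of over 70% in size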
How it was run: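 CellTiter-Glo ATP luminescence counter-screen in untransfected S16 rat Schwann cells, 24h compound exposure at 37 degree Celsius after overnight seeding (500-750 cells/well); response scaled between cell-free wells and DMSO (0% activity), curves classed by r2 and magnitude.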

[14] = S16 Schwann cell PMP22 intronic element firefly luciferase assay (AID 624032); details: S16 rat Schwann cells, PMP22 element FLuc, 24 h; series mostly up to 57.5 µM;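 note: plate controls were DMSO for no effect and PTC124 positive control mean for full effect; nearly all actives have a fitted effect of over 30% in size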
How it was run: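 Rat S16 Schwann cells stably carrying a PMP22 intronic element-driven Fluc reporter were seeded overnight, then exposed to compounds for 24 h at 37 °C. Luminescence was normalized to PTC124 (positive control) and DMSO (0% activity).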

[15] = S16 Schwann cell PMP22 intronic element beta-lactamase assay (AID 624044; calls by dose curve;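 note: 0% = DMSO and -100% = potassium clavulanate positive control; nearly all actives have a fitted effect of over 15% in size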); details: S16 rat Schwann cells, PMP22 element beta-lactamase FRET, 24 h; series mostly up to 38.3 µM
How it was run: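 Rat S16 Schwann cells with beta-Lac driven by a PMP22 intronic element, compound-treated 24 h at 37 °C. LiveBLAzer FRET B/G read: 460 nm normalized to potassium clavulanate vs DMSO; 535 nm FRET as viability; concentration-effect curves classified.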

[16] = qHTS profiling for inhibitors of Plasmodium falciparum proliferation (AID 504749);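 note: 0% = DMSO vehicle and full inhibition = artemisinin control; nearly all actives have a fitted effect of over 60% in size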; details: P. falciparum in erythrocytes, SYBR Green DNA, 72 h, at 28.7 µM (top of the series)
How it was run: (§1)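 P. falciparum-infected erythrocytes (0.3% parasitemia, 2.5% hematocrit final) were exposed to compounds for 72 h at 37 C in 5% CO2, then lysed with SYBR Green buffer overnight at room temperature; parasite DNA fluorescence was normalized to artemisinin and DMSO controls.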

3D7 = test: as above; details: P. falciparum in erythrocytes, SYBR Green DNA, 72 h; series mostly up to 28.7 µM
How it was run: as §1

7G8 = test: as above; details: P. falciparum in erythrocytes, SYBR Green DNA, 72 h; series mostly up to 28.7 µM
How it was run: as §1

AA1029 = test: as above; details: P. falciparum in erythrocytes, SYBR Green DNA, 72 h; series mostly up to 28.7 µM
How it was run: as §1

AS120 = test: as above; details: P. falciparum in erythrocytes, SYBR Green DNA, 72 h; series mostly up to 28.7 µM
How it was run: as §1

ATS189 = test: as above; details: P. falciparum in erythrocytes, SYBR Green DNA, 72 h; series mostly up to 28.7 µM
How it was run: as §1

ATS95 = test: as above; details: P. falciparum in erythrocytes, SYBR Green DNA, 72 h; series mostly up to 28.7 µM
How it was run: as §1

C2A = test: as above; details: P. falciparum in erythrocytes, SYBR Green DNA, 72 h; series mostly up to 28.7 µM
How it was run: as §1

CP185 = test: as above; details: P. falciparum in erythrocytes, SYBR Green DNA, 72 h; series mostly up to 28.7 µM
How it was run: as §1

CP191 = test: as above; details: P. falciparum in erythrocytes, SYBR Green DNA, 72 h; series mostly up to 28.7 µM
How it was run: as §1

CP192 = test: as above; details: P. falciparum in erythrocytes, SYBR Green DNA, 72 h; series mostly up to 28.7 µM
How it was run: as §1

CP194 = test: as above; details: P. falciparum in erythrocytes, SYBR Green DNA, 72 h; series mostly up to 28.7 µM
How it was run: as §1

CP201 = test: as above; details: P. falciparum in erythrocytes, SYBR Green DNA, 72 h; series mostly up to 28.7 µM
How it was run: as §1

CP203 = test: as above; details: P. falciparum in erythrocytes, SYBR Green DNA, 72 h; series mostly up to 28.7 µM
How it was run: as §1

CP211 = test: as above; details: P. falciparum in erythrocytes, SYBR Green DNA, 72 h; series mostly up to 28.7 µM
How it was run: as §1

CP215 = test: as above; details: P. falciparum in erythrocytes, SYBR Green DNA, 72 h; series mostly up to 28.7 µM
How it was run: as §1

CP217 = test: as above; details: P. falciparum in erythrocytes, SYBR Green DNA, 72 h; series mostly up to 28.7 µM
How it was run: as §1

CP237 = test: as above; details: P. falciparum in erythrocytes, SYBR Green DNA, 72 h; series mostly up to 28.7 µM
How it was run: as §1

CP238 = test: as above; details: P. falciparum in erythrocytes, SYBR Green DNA, 72 h; series mostly up to 28.7 µM
How it was run: as §1

CP247 = test: as above; details: P. falciparum in erythrocytes, SYBR Green DNA, 72 h; series mostly up to 28.7 µM
How it was run: as §1

CP250 = test: as above; details: P. falciparum in erythrocytes, SYBR Green DNA, 72 h; series mostly up to 28.7 µM
How it was run: as §1

CP252 = test: as above; details: P. falciparum in erythrocytes, SYBR Green DNA, 72 h; series mostly up to 28.7 µM
How it was run: as §1

C[N+]1([O-])[C@H]2CC[C@H]1CC(OC(=O)[C@@H](CO)c1ccccc1)C2 (stereo partly drawn)
active: activity change, negative = inhibition [4] -79.7%
inactive: Potency [1] > 11.4 µM | activity change, negative = inhibition [2] -0.292% | activity change, negative = inhibition [3] 0.8% [at 2.29 µM] | activity, negative = inhibition [5] -0.881% | Potency [6] > 46 µM | Potency [7] > 9.22 µM | activity change, negative = inhibition [8] 1.19% [at 11.4 µM] | Potency [9] | outcome [10] | Potency [11] | outcome [12] | outcome [13] | outcome [14] | outcome [15] | activity, negative = inhibition ([16]; parasite line A) 6.57% | activity, negative = inhibition ([16]; parasite line B) -2.12% | Potency (3D7) | Potency (7G8) | Potency (AA1029) | Potency (AS120) | Potency (ATS189) | Potency (ATS95) | Potency (C2A) | Potency (CP185) | Potency (CP191) | Potency (CP192) | Potency (CP194) | Potency (CP201) | Potency (CP203) | Potency (CP211) | Potency (CP215) | Potency (CP217) | Potency (CP237) | Potency (CP238) | Potency (CP247) | Potency (CP250) | Potency (CP252)
